The source of these data is paper PMC7862700, “An all-to-all approach to the identification of sequence-specific readers for epigenetic DNA modifications on cytosine”.

Test in all cases: DAPPL (digital affinity profiling via proximity ligation, sequencing); 10 mM Tris-HCl pH 7.5, 50 mM NaCl, 1 mM DTT, 4% glycerol, room temperature, 30 min; GST-TFs on glutathione beads, 16-mer random dsDNA library, 0.1% formaldehyde crosslink after washing; high values mean tight binding
The target in one assay is T1, FEV (Homo sapiens, UniProt Q99581 1-238).
T1 sequence: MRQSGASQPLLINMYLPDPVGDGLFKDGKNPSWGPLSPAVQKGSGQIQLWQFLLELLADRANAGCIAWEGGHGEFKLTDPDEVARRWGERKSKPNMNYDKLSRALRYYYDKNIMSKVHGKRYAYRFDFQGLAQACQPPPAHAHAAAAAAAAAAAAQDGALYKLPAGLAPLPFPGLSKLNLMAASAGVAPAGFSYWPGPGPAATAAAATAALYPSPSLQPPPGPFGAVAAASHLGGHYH
The settings on record: protein: recombinant; tags: N-terminal GST; dsDNA, one strand shown. In outline:
(§1)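 In yeast, human transcription factors were expressed with a GST fusion, then pulled down on glutathione beads and given DNA barcodes. Pooled with a tag-only sample, they were exposed to 200 nmole of a 16-mer random double-stranded DNA library (Tris/NaCl/DTT/glycerol buffer, room temperature, 30 min), washed, crosslinked with 0.1% formaldehyde, proximity-ligated using BsaI/T4 ligase for 1 h at 37 °C, PCR-amplified and read on an Illumina NextSeq500. Each hexamer's frequency of reads for a factor, divided by the matching frequency for the tag-only sample, gives the binding signal.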

For another assay, the target named is ETV5 (Homo sapiens, UniProt P41161 1-510). The settings on record: protein: recombinant; tags: N-terminal GST; dsDNA, one strand shown. In outline: as §1
Chain of ETV5 (P41161 whole entry): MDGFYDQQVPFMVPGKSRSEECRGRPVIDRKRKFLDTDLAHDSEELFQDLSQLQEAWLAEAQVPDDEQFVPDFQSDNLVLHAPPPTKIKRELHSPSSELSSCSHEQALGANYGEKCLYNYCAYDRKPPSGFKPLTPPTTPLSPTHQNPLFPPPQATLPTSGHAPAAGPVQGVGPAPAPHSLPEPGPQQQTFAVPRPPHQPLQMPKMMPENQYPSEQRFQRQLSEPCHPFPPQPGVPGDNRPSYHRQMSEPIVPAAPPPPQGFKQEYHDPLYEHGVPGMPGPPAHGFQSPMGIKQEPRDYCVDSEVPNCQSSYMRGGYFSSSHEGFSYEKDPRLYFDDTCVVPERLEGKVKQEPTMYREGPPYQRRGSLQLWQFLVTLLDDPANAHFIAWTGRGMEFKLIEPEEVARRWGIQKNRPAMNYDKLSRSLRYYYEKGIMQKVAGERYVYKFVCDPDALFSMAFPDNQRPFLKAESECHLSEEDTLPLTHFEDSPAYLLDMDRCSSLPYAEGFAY
For the next assay, the target named is HSF1 (Homo sapiens, UniProt Q00613 1-529). The settings on record: protein: recombinant; tags: N-terminal GST; chain copies: 3; dsDNA, one strand shown. In outline: as §1
Chain of HSF1 (Q00613 whole entry): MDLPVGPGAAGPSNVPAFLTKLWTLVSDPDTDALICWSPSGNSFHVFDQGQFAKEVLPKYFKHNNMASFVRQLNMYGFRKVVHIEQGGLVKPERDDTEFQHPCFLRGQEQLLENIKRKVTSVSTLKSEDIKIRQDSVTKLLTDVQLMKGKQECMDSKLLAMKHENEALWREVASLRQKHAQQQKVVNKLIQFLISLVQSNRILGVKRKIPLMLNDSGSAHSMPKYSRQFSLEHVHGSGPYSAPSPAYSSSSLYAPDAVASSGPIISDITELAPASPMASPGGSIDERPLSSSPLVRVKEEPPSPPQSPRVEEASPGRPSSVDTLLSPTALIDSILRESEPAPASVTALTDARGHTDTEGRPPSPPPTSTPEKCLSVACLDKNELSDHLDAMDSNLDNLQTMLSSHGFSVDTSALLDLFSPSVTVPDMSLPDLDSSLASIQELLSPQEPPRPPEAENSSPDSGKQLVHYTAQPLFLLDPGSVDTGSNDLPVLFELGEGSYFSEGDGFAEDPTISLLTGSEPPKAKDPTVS
The target in a further assay is T2, SPIC (Homo sapiens, UniProt Q8N5J4 1-248).
T2 sequence: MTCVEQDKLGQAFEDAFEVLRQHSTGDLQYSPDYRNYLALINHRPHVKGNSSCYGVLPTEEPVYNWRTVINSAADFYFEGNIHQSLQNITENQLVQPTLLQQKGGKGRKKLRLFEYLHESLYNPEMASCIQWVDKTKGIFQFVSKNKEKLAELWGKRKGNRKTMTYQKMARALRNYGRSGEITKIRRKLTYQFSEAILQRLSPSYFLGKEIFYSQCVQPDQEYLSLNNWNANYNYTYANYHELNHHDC
The conditions noted are these: protein: recombinant; tags: N-terminal GST; dsDNA, one strand shown. Summed up:
as §1

A further assay has as its target ELF4 (Homo sapiens, UniProt Q99607 1-663). The settings on record: protein: recombinant; tags: N-terminal GST; dsDNA, one strand shown. In outline:
as §1

The target of the next assay is T3, ELK4 (Homo sapiens, UniProt P28324-2 1-405).
T3 sequence: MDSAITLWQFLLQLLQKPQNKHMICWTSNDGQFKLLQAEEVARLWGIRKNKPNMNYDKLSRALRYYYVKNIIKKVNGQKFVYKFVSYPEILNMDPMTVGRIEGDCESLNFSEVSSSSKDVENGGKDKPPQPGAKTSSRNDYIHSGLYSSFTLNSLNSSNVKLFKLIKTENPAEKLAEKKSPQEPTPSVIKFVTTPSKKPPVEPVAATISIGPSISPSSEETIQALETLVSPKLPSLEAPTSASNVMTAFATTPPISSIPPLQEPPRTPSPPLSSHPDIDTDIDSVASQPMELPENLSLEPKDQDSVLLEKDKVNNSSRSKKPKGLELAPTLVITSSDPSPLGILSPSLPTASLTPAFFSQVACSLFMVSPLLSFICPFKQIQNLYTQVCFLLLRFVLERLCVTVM
The conditions noted are these: protein: recombinant; tags: N-terminal GST; dsDNA, one strand shown. Summed up: as §1

In the next assay the target is T4, ETV2 (Homo sapiens, UniProt O00321 1-342).
T4 sequence: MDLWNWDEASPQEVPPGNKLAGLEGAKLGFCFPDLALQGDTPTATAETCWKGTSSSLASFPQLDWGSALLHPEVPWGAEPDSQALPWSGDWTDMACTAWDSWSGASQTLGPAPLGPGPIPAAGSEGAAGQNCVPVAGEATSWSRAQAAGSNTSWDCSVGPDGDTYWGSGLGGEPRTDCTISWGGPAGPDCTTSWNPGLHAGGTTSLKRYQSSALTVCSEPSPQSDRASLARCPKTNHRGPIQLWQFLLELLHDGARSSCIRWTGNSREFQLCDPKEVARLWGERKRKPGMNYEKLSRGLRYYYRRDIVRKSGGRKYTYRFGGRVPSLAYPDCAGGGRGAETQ
The settings on record: protein: recombinant; tags: N-terminal GST; dsDNA, one strand shown. Summed up: as §1

The target in the next assay is T5, ELF3 (Homo sapiens, UniProt P78545 1-371).
T5 sequence: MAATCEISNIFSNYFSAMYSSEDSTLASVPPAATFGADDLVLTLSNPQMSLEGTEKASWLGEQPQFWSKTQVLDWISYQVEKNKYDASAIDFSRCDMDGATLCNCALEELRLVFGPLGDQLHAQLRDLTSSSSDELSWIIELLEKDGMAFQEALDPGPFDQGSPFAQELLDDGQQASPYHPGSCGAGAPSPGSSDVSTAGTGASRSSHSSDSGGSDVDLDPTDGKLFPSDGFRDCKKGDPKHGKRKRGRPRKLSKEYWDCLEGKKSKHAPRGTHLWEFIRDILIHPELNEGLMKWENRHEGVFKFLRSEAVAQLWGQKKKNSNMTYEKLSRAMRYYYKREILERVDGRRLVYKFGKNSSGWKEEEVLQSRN
The settings on record: protein: recombinant; tags: N-terminal GST; dsDNA, one strand shown. In outline:
as §1

The target in the next assay is CRX (Homo sapiens, UniProt O43186 1-299). The conditions noted are these: protein: recombinant; tags: N-terminal GST; dsDNA, one strand shown. Summed up: as §1
Chain of CRX (O43186 whole entry): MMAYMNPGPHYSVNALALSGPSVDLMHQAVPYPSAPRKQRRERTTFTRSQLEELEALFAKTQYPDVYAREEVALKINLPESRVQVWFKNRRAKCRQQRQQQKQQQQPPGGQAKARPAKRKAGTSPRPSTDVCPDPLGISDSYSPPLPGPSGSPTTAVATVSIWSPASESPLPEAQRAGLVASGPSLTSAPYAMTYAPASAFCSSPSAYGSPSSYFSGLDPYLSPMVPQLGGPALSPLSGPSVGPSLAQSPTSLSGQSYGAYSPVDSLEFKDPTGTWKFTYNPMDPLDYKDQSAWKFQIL
The target of the next assay is ETV1 (Homo sapiens, UniProt P50549 1-477). The conditions noted are these: protein: recombinant; tags: N-terminal GST; dsDNA, one strand shown. In outline: as §1
Chain of ETV1 (P50549 whole entry): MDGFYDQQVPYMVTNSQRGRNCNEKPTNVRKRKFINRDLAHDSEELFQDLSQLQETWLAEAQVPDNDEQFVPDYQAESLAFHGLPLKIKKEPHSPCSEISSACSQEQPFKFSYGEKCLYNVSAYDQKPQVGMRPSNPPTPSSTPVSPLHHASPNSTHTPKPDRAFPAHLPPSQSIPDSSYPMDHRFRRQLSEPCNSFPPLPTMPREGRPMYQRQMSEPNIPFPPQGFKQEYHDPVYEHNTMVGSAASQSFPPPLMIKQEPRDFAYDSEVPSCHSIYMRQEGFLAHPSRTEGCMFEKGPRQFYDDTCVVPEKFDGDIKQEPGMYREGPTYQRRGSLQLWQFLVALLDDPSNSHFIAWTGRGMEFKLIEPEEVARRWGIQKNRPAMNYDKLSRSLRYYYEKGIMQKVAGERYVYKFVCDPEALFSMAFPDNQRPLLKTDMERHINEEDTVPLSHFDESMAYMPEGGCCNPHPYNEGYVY

Chain of ELF4 (Q99607 whole entry): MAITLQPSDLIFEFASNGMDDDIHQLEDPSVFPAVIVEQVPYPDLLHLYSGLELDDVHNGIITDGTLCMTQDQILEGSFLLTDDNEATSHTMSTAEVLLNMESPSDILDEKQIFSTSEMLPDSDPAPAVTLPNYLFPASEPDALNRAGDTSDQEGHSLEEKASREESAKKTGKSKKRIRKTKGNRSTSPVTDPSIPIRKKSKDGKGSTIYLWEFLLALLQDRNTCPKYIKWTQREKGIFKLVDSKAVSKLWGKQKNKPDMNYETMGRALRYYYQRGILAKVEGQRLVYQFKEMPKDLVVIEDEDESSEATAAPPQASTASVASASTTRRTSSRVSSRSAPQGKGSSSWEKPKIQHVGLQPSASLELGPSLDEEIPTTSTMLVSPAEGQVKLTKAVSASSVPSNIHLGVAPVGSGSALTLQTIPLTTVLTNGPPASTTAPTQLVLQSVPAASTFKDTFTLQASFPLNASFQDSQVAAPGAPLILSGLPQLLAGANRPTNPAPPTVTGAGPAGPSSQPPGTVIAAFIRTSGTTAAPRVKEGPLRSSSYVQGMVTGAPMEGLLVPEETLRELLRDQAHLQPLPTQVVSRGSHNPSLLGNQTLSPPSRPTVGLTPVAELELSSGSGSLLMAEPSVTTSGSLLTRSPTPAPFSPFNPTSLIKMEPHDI

As to ATCTGT, the binding signal in the assay with FEV is 1.22 fold enrichment (6-mer frequency, TF over GST control); in the assay with ETV5 it was 1.07 fold enrichment (6-mer frequency, TF over GST control); with HSF1, 1.26 fold enrichment (6-mer frequency, TF over GST control); with SPIC it was 1.19 fold enrichment (6-mer frequency, TF over GST control); in the assay with ELF4, 1.21 fold enrichment (6-mer frequency, TF over GST control); in the assay with ELK4 it was 1.1 fold enrichment (6-mer frequency, TF over GST control). In addition, the binding signal was 1.19 fold enrichment (6-mer frequency, TF over GST control) with ETV2; 1.17 fold enrichment (6-mer frequency, TF over GST control) with ELF3; 1.45 fold enrichment (6-mer frequency, TF over GST control) with CRX; 1.26 fold enrichment (6-mer frequency, TF over GST control) with ETV1.
